Assay results published in PubChem BioAssay AID1159580 (chemical genetic matrix, 2015).
Values joined by “and” are separate entries in the source; they are usually repeats but may differ in a detail not shown here. Identical values can stand only once. About 2,000 (36%) of roughly 5,500 compounds were called active. Roughly 18% stayed inconclusive and do not appear here. Cut-off read from the data, not from the text of the source: active = normalized growth mostly below about 0.91 (no sharp cut-off); inconclusive = no clear call, values can overlap the other calls; inactive = mostly above about 0.92. Some of the results follow.

Test: chemical genetic growth profiling, strain panel (AID 1159580);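 note: tested at 20 µM; growth read once vehicle control cultures reached saturation at 30 °C; 1 = growth at the plate median or of vehicle wells; lower values mean less growth of the strain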
Conditions: S. cerevisiae deletion strains, growth OD

Measured: normalized growth

N#CC(O[C@@H]1O[C@H](CO[C@@H]2O[C@H](CO)[C@@H](O)[C@H](O)[C@H]2O)[C@@H](O)[C@H](O)[C@H]1O)c1ccccc1 (some centres not stated)
inactive: locus YAL013W, strain DEP1, stronger effect = lower value 1 | locus YAL021C, strain ccr4, stronger effect = lower value 0.965 | locus YAL026C, strain drs2, stronger effect = lower value 0.99 | locus YAL030W, strain snc1, stronger effect = lower value 0.986 | locus YBL061C, strain skt5, stronger effect = lower value 0.97 | locus YBR009C, strain hhf1, stronger effect = lower value 0.987 | locus YBR021W, strain FUR4, stronger effect = lower value 0.986 | locus YBR023C, strain chs3, stronger effect = lower value 0.979 | locus YBR171W, strain sec66, stronger effect = lower value 0.975 | locus YBR229C, strain ROT2, stronger effect = lower value 0.993 | locus YBR231C, strain swc5, stronger effect = lower value 0.981 | locus YBR279W, strain paf1, stronger effect = lower value 0.981 | locus YCL011C, strain gbp2, stronger effect = lower value 0.986 | locus YCL016C, strain dcc1, stronger effect = lower value 0.983 | locus YCL029C, strain bik1, stronger effect = lower value 1 | locus YCL061C, strain MRC1, stronger effect = lower value 0.99 | locus YCL069W, strain vba3, stronger effect = lower value 0.988 | locus YCR088W, strain abp1, stronger effect = lower value 0.975 | locus YDL005C, strain med2, stronger effect = lower value 0.967 | locus YDL035C, strain GPR1, stronger effect = lower value 1.01 | locus YDL040C, strain nat1, stronger effect = lower value 0.976 | locus YDL074C, strain BRE1, stronger effect = lower value 1.01 | locus YDL101C, strain DUN1, stronger effect = lower value 1 | locus YDL185W, strain tfp1, stronger effect = lower value 0.975 | locus YDL192W, strain arf1, stronger effect = lower value 0.998 | locus YDR001C, strain nth1, stronger effect = lower value 0.988 | locus YDR069C, strain doa4, stronger effect = lower value 0.975 | locus YDR101C, strain arx1, stronger effect = lower value 0.995 | locus YDR137W, strain rgp1, stronger effect = lower value 1.01 | locus YDR150W, strain NUM1, stronger effect = lower value 1.01 | locus YDR159W, strain sac3, stronger effect = lower value 0.961 | locus YDR162C, strain NBP2, stronger effect = lower value 1.04 | locus YDR195W, strain ref2 0.945 | locus YDR297W, strain sur2, stronger effect = lower value 0.992 | locus YDR318W, strain mcm21, stronger effect = lower value 1 | locus YDR334W, strain swr1, stronger effect = lower value 0.984 | locus YDR335W, strain msn5, stronger effect = lower value 0.988 | locus YDR388W, stronger effect = lower value 0.991 | locus YDR392W, strain spt3, stronger effect = lower value 0.974 | locus YDR502C, strain sam2, stronger effect = lower value 1.02 | locus YEL003W, strain gim4, stronger effect = lower value 0.99 | locus YEL037C, strain rad23, stronger effect = lower value 0.982 | locus YEL061C, strain CIN8 (second series), stronger effect = lower value 0.991 | locus YEL061C, strain CIN8, stronger effect = lower value 1 | locus YER015W, strain faa2, stronger effect = lower value 0.987 | locus YER016W, strain bim1, stronger effect = lower value 0.977 | locus YER110C, stronger effect = lower value 0.996 | locus YER111C, strain swi4, stronger effect = lower value 0.982 | locus YER155C, strain BEM2 (second series), stronger effect = lower value 0.966 | locus YER155C, strain BEM2, stronger effect = lower value 0.992 | locus YER167W, strain BCK2, stronger effect = lower value 1 | locus YFR010W, strain ubp6, stronger effect = lower value 0.977 | locus YGL078C, strain dbp3, stronger effect = lower value 0.989 | locus YGL086W, strain mad1, stronger effect = lower value 0.995 | locus YGL167C, strain pmr1, stronger effect = lower value 0.98 | locus YGL173C, strain kem1, stronger effect = lower value 0.963 | locus YGL227W, strain vid30, stronger effect = lower value 0.97 | locus YGL240W, strain doc1, stronger effect = lower value 0.971 | locus YGL248W, strain PDE1, stronger effect = lower value 1.05 | locus YGL253W, strain hxk2, stronger effect = lower value 0.985 | locus YGR135W, strain pre9, stronger effect = lower value 0.985 | locus YGR252W, strain gcn5, stronger effect = lower value 0.987 | locus YHR013C, strain ard1, stronger effect = lower value 0.964 | locus YHR027C, strain rpn1, stronger effect = lower value 0.98 | locus YHR030C, strain SLT2, stronger effect = lower value 1 and 0.975 | locus YHR079C, strain IRE1 (second series), stronger effect = lower value 0.99 | locus YHR079C, strain IRE1, stronger effect = lower value 0.971 | locus YHR094C, strain hxt1, stronger effect = lower value 0.978 | locus YHR129C, strain ARP1, stronger effect = lower value 1 | locus YHR142W, strain chs7, stronger effect = lower value 0.983 | locus YHR200W, strain rpn10, stronger effect = lower value 1 | locus YIL066C, strain RNR3, stronger effect = lower value 1.03 | locus YIL073C, strain SPO22, stronger effect = lower value 1.02 | locus YIL125W, strain kgd1, stronger effect = lower value 0.996 | locus YIR030C, strain dcg1, stronger effect = lower value 0.992 | locus YJL092W, strain hpr5, stronger effect = lower value 0.987 | locus YJL095W, strain BCK1 (second series), stronger effect = lower value 0.971 | locus YJL095W, strain BCK1, stronger effect = lower value 1.06 and 1.01 | locus YJL115W, strain asf1, stronger effect = lower value 0.977 | locus YJL129C, strain trk1, stronger effect = lower value 0.967 | locus YJL134W, strain LCB3, stronger effect = lower value 0.993 | locus YJL154C, strain vps35, stronger effect = lower value 0.979 | locus YJL164C, strain tpk1, stronger effect = lower value 0.98 | locus YJL166W, strain qcr8, stronger effect = lower value 0.982 | locus YJL168C, strain set2, stronger effect = lower value 0.993 | locus YJL187C, strain SWE1 (second series), stronger effect = lower value 1.02 | locus YJL187C, strain SWE1, stronger effect = lower value 0.994
